The source made the active and inactive calls.

Assay [1] in a line: A549 cell viability effects, profiling panel, calcein-AM fluorescence, 48 h, basal (AID 1162). The note with it: higher = more signal.
A short description of assay [2]: adipocyte viability effects, profiling panel, cell-based, 3T3-L1 adipocytes, calcein-AM fluorescence, 48 h, basal (AID 1163). The note with it: 3T3-L1 adipocytes viability, higher = more signal.
Assay [3] can be described thus: HepG2 cell viability effects, profiling panel, calcein-AM fluorescence, 48 h, basal (AID 1164). The conditions noted are these: higher = more signal.
Assay [4] in a line: MM1S cell viability effects, profiling panel, calcein-AM fluorescence, 48 h, basal (AID 1165).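 Further: viability of MM1S multiple myeloma cells under basal unstimulated conditions.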 The conditions noted are these: higher = more signal.
Assay [5] in a line: basal RPMI8226 viability, no added stimulus, profiling panel, cell-based, calcein-AM fluorescence, 48 h, PK04 Diversity Set (AID 1166).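 Further: cells grown under basal conditions without added stimulus.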 The note with it: RPMI8226 myeloma viability, higher = more signal.
Assay [6] is described as follows: basal HepG2 mitochondrial membrane potential changes, profiling panel, cell-based, JC-1 fluorescence, 24 h, 100 nL compound (AID 1167). The note with it: higher = more signal.
A short description of assay [7]: basal 3T3-L1 adipocyte mitochondrial potential changes, profiling panel, cell-based, JC-1 fluorescence, 3T3-L1 adipocytes, 24 h, 100 nL compound (AID 1168). The conditions noted are these: JC-1 mitochondrial fluorescence, higher = more signal, called active from +8 up or from −8 down.
The nature of assay [8]: basal RPMI8226 mitochondrial membrane potential changes, profiling panel, cell-based, JC-1 fluorescence, 24 h, 100 nL compound (AID 1169). The note with it: RPMI8226 myeloma, JC-1 mitochondrial potential fluorescence, higher = more signal.
Assay [9] can be described thus: basal MM1S mitochondrial membrane potential changes, profiling panel, cell-based, JC-1 fluorescence, 24 h, 100 nL compound (AID 1170). The conditions noted are these: higher = more signal.
Assay [10] can be described thus: A549 lung cancer cell viability effects, profiling panel, resazurin fluorescence, 24 h, PK04 Diversity Set (AID 1171). The conditions noted are these: higher = more signal, called active from +8 up or from −8 down. In general terms: The colour change of resazurin is a common sign of viable cells or microbes.
Further: test concentration not given here.

As to `CCCCC(=C=CC[C@@H](O)c1cccc(OCCO)c1)C[C@@H](O)c1ccccn1`, the z-score was -0.0385 in [1]; 0.317 in assay [2]; 0.175 in assay [3]; 0.225 in assay [4]; 0.427 in assay [5]; -0.667 in [6]. Moreover, the z-score in assay [7] is 0.316 (inactive); in [8] it was 0.907; in assay [9], -0.578; in assay [10], 0.764 (inactive).

For `CC1CC/C=C\[C@H]2OC34C=CCN(c5ccc6ccccc6c5)C(=O)[C@H]3N(CCO)C(=O)[C@@H]4C2C(=O)O1` (stereo not given in full), the z-score was -0.099 in assay [1]; 0.428 in assay [2]; -0.303 in [3]; 1.01 in assay [4]; -0.36 in assay [5]; -0.438 in [6]. Besides, the z-score is -0.55 (inactive) in [7], -0.0138 in [8], 1.19 in assay [9] and -0.573 (inactive) in assay [10].

Turning to `O=C1C2C=CC(C(O)c3ccc4c(c3)OCO4)N(Nc3ccc([N+](=O)[O-])cc3)C2C(=O)N1c1ccccc1` (stereo not given), the z-score in [1] is -0.649; in [2] it was -1.09; in assay [3], 0.199; in assay [4], 0.259; in assay [5] it was -0.169; in [6] it was -0.941. In addition, the z-score is -0.856 (inactive) in [7], 0.575 in [8], -0.77 in assay [9] and -0.0894 (inactive) in assay [10].

On to `COC(=O)C(CC#Cc1ccc2c(c1)[C@]1(C(=O)N2)[C@H](c2ccc(O)cc2)N2[C@H](c3ccccc3)[C@H](c3ccccc3)OC(=O)[C@H]2[C@@H]1C(=O)N1CCN(c2ncccn2)CC1)C(=O)OC`, for which the z-score in assay [1] is -0.112; in [2], -0.274; in assay [3], 0.9; in [4] it was -2.43; in [5], -4.48; in assay [6], -0.758. The z-score in [7] was 0.999 (inactive); in assay [8] it was -1.07; in assay [9], -2.02; in [10], -0.558 (inactive).

In the case of `COc1ccc([Si](C)(C)[C@@H]2[C@@H](CCO)O[C@]3(C(=O)N(Cc4cccc(N5CCOC5=O)c4)c4ccccc43)[C@H]2C)cc1`, the z-score in assay [1] is -0.687; in assay [2], -0.514; in assay [3] it was -0.769; in [4] it was -2.11; in assay [5] it was -4.17; in [6] it was 0.183. Besides, the z-score is 1.05 (inactive) in assay [7], -0.978 in [8], -1.78 in [9] and -1.76 (inactive) in assay [10].

As to `COC(=O)[C@@]1(Cc2ccc(OC)cc2)[C@H]2c3cc(C(=O)N4CCCC4)n(CCSCCO)c3C[C@H]2CN1C(=O)c1ccccc1`, the z-score in [1] was -0.35; in assay [2], 0.319; in assay [3], -0.814; in [4] it was -2.68; in assay [5], -0.804; in [6], 1.5. The z-score was -1.29 (inactive) in assay [7], -0.689 in assay [8], 0.168 in [9] and 1.57 (inactive) in assay [10].

Turning to `COc1cc2c(cc1O)C(c1cccs1)N(Cc1cccc(OC(F)(F)F)c1)CC2` (stereo not given), the z-score in [1] was -2.79; in assay [2], -0.0814; in [3], -2.37; in assay [4] it was -3.14; in [5] it was -4.49; in assay [6] it was -2.21. In addition, the z-score is -0.019 (inactive) in assay [7], -0.774 in [8], -1.77 in [9] and -1.98 (inactive) in assay [10].

Regarding `C=C(CCCC)/C(=C/C[C@H](OC(=O)c1ccncc1)c1ccc(OCCO)cc1)c1cc(C(=O)OC)ccc1OC`, the z-score was -0.154 in assay [1]; 1.55 in assay [2]; -0.754 in assay [3]; -1.47 in assay [4]; -2.56 in assay [5]; 1.22 in assay [6]. Further, the z-score was 0.0667 (inactive) in assay [7], -0.281 in [8], -0.93 in assay [9] and 0.54 (inactive) in [10].

Consider `C[N+](C)(C)CCCC[C@@H]1NC(=O)[C@@H]2C[C@H](C(=O)NCCCCCN)[C@H](c3ccc(O)cc3)N2C1=O`, for which the z-score in [1] is 1.01; in assay [2], 0.641; in assay [3], 0.383; in assay [4], 0.312; in [5], 0.828; in [6], 1.79. Moreover, the z-score is -0.13 (inactive) in assay [7], 0.243 in assay [8], 0.41 in [9] and -0.0115 (inactive) in assay [10].

`COC(=O)[C@@]1(Cc2ccccc2)[C@H]2c3cc(C(=O)N(C)C)n(CCc4c[nH]c5ccc(O)cc45)c3C[C@H]2CN1C(=O)c1ccccc1`: the z-score in assay [1] was -0.206; in [2] it was 0.389; in assay [3] it was 1.22; in assay [4], -0.988; in assay [5], -0.235; in [6] it was -1.3. The z-score in [7] is -0.215 (inactive); in [8], -0.532; in assay [9] it was -1.57; in [10], 0.349 (inactive).

Regarding `O=C1C2C=CC(C(O)c3c(F)cccc3Cl)N(Nc3ccccc3F)C2C(=O)N1c1ccccc1` (stereo not given), the z-score in assay [1] was -0.505; in assay [2], -1.08; in assay [3] it was -0.257; in assay [4], 0.278; in [5], -0.0072; in assay [6], -1.03. Moreover, the z-score was -0.217 (inactive) in assay [7], -0.277 in assay [8], -0.298 in [9] and -0.103 (inactive) in assay [10].

For `Cc1ccc(S[C@]2(C(=O)NCC(C)C)CC(=O)N(Cc3cc(C(F)(F)F)cc(C(F)(F)F)c3)[C@@H]2c2ccc(CO)cc2)cc1`, the z-score was -0.174 in assay [1]; 0.518 in [2]; -0.527 in assay [3]; -0.741 in assay [4]; -0.744 in assay [5]; -0.444 in [6]. For the same compound, the z-score is -0.612 (inactive) in assay [7], 0.244 in assay [8], -0.133 in assay [9] and -0.0187 (inactive) in assay [10].

As to `CCCC=C(CCC)[C@@H](NS(=O)(=O)c1ccc(Cl)cc1)c1ccc(C(=O)OC)cc1`, the z-score was -1.18 in assay [1]; 0.391 in assay [2]; -0.845 in assay [3]; 0.48 in assay [4]; -0.595 in assay [5]; -1.07 in assay [6]. Moreover, the z-score was -0.542 (inactive) in assay [7], -0.906 in assay [8], -0.98 in assay [9] and 0.475 (inactive) in [10].

Consider `CC(C)[Si](C#CCCCC#N)(O[C@H](c1ccccc1)c1cn(Cc2cccc(Cl)c2)nn1)C(C)C`, for which the z-score in assay [1] was -1.13; in assay [2], -0.75; in assay [3], -0.626; in assay [4], -0.883; in assay [5], -4.19; in [6], 6.65. The z-score is -0.108 (inactive) in assay [7], -0.882 in assay [8], -1.56 in assay [9] and 0.268 (inactive) in assay [10].

In the case of `NCCCCCNC(=O)[C@H]1C[C@H]2C(=O)N3CCC[C@H]3C(=O)N2[C@H]1c1ccc(O)cc1`, the z-score is -0.246 in assay [1]; 0.339 in assay [2]; -0.0476 in assay [3]; -1.11 in assay [4]; -0.177 in assay [5]; -0.0181 in assay [6]. In addition, the z-score in [7] was 0.0417 (inactive); in assay [8], -0.398; in assay [9], 0.286; in assay [10], -0.166 (inactive).

As to `CC(C)(C)OC(=O)CC[C@]1(C(N)=O)N=C(c2ccc(OCCCO)cc2)O[C@H]1c1ccccc1`, the z-score in [1] was -0.73; in [2], 0.13; in assay [3], -0.61; in [4] it was -0.415; in [5], 0.37; in [6] it was -1.26. For the same compound, the z-score in assay [7] was -0.709 (inactive); in assay [8], 0.816; in [9], 0.335; in assay [10], -0.164 (inactive).

The record behind these values is PubChem BioAssay.
